# In PubChem BioAssay AID602396 (The Scripps Research Institute Molecular Screening Center, 2012):
# The campaign covered roughly 360,000 compounds. About 460 (0.13%) were called active. Only a selection was taken, and actives are over-represented in it overall. A number with no mark means an inactive call.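 How the source made its calls: active means inhibition above the mean inhibition of all tested compounds plus 3 SD (cut at about 73% in these data); inactive means the rest.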
# Target: Nuclear receptor subfamily 5 group A member 2 (Homo sapiens) (UniProt O00482)
# Sequence (O00482 whole entry, looked up): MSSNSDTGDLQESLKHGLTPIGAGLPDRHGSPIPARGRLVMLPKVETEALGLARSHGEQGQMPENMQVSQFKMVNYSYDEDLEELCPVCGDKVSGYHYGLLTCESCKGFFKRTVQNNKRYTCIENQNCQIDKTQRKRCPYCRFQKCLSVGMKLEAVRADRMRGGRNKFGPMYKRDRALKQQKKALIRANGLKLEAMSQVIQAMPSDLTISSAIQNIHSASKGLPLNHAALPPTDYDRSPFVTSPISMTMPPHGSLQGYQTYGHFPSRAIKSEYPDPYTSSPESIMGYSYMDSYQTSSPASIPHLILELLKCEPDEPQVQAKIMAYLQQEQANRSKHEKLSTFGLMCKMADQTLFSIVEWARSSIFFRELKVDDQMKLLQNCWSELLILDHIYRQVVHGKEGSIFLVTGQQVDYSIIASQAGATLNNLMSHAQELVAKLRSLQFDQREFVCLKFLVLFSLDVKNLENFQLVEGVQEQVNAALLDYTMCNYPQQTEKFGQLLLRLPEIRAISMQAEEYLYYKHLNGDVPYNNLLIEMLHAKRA
# Assay: reduction of NR5A2-driven StAR reporter activity – cell-based, luminescence, HEK293T, StAR-luciferase reporter, primary screen (AID 602396);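 further: 0% = DMSO wells and 100% = reporter-only cells lacking LRH-1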
# Conditions: LRH-1 transfected, 24 h, at 3.6 µM, active compounds read high
row,SMILES,inhibition
1,CCN(N=Nc1nonc1OC)c1nonc1OC,3.32%
2,Cc1ccc2c(c1)C1CN(C)CCC1N2C(=O)Cn1nnc(-c2ccccc2F)n1 (stereo not given),-20.9%
3,Cc1cc(OCc2cc(C(=O)O)oc2C)c2c3c(c(=O)oc2c1)CCCC3,15.5%
4,COC1C(O)C(C)OC(OC2CCC3(C=O)C(CCC4C3CCC3(C)C(C5=CC(=O)OC5)CCC43O)C2)C1O (stereo not given),104% (active)
5,CCC(C)n1c(O)c(/C=N/Nc2nc3c(c(=O)n(C)c(=O)n3C)n2C)c(=O)[nH]c1=S (stereo not given),-7.02%
6,CN(C)c1ccc(/C=C2\CC3C4CC=C5CC(O)CCC5(C)C4CCC3(C)C2=O)cc1 (stereo not given),10.7%
7,CN(C)C(=O)NC(O)C(Cl)(Cl)Cl (stereo not given),-10.3%
8,CC(C)n1c(=O)c(C=Nc2ccc(Br)cc2)c(O)n(Cc2ccco2)c1=O,5.59%
9,CC1CCCN1CCC(C(N)=O)(c1ccccc1)c1ccccc1 (stereo not given),-19.5%
10,Clc1cccc(Cl)c1Cl,2.81%
11,CC(=O)OC1C2(CC3N4C(=O)C5(CO)SSC4(CC31O)C(=O)N5C)OC(C)C(C)(C)C2=O (stereo not given),97.6% (active)
12,O=C1C2(Cl)C3(Cl)C4(Cl)C(Cl)(Cl)C5(Cl)C3(Cl)C1(Cl)C5(Cl)C24Cl (stereo not given),0.27%
13,COc1ccc(-c2nn(CCC#N)cc2C(=O)Nc2ccc(C(C)=O)cc2)cc1,17.1%
14,CCOc1ccc(-c2cc(C)[n+](CCN(CC)CC)c(-c3ccc(OCC)cc3)c2)cc1,86.7% (active)
15,CCOC(=O)CNC(=O)N1Cc2cc(N3CCCCC3)ccc2-n2nncc2C1,6.84%
16,Cc1ccc(-c2nc3ccccc3c(=O)n2-c2ccc(Br)cn2)cc1,-1.48%
17,CCOP(=S)(OCC)SCOC(=O)NCC(=O)OC,-13.1%
18,CC1=CC(=Cc2sc3ccccc3[n+]2C)C=C(C)O1,80.7% (active)

row,SMILES,inhibition
1,NCC(O)c1ccc(O)cc1 (stereo not given),-5.8%
2,COCCNC(=O)CN1C2CCC1CC(O)(c1cccnc1)C2 (stereo not given),17.3%
3,CCC(C)(O)C(=O)OC1C(=O)OC2CC3C(C)=CC(=O)C(O)C3(C)C3C4(O)OCC23C1C(C)C4O (stereo not given),98.4% (active)
4,CN(C)C(=O)Oc1ccc(NC(=O)N2CCOCC2)cc1,10.7%
5,CCNc1nc2[nH]c(=O)c3c(c2s1)OC(N)=C(C#N)C3c1cccs1 (stereo not given),-2.41%
6,COc1ccc(NC(=O)N2Cc3ccccc3-n3nncc3C2)cc1,-12.7%
7,COc1ccc(C(=O)CC2C(=O)N(C)C(=O)N(C)C2=O)cc1,-5.13%
8,COc1ccccc1N=C1SCCCN1C,11.8%
9,CC(=O)N1CN2CN(C(C)=O)CC(C(=O)c3ccc(Br)cc3)(C2)C1,-11.4%
10,CCCCCCCCCCCCn1ccc(=N)cc1,84.1% (active)
11,COC(=O)C1=C(c2ccc(F)cc2F)C[C@@H]2CC[C@H]1N2C(=O)NC1CC1,20.8%
12,CCOC(=O)C(O)(c1ccc(NC(=O)c2ccco2)c(OC)c1)C(F)(F)F (stereo not given),15%
13,C[C@]12CC[C@H](O)C[C@H]1CC[C@@H]1C2CC[C@]2(C)[C@@H](C3=CC(=O)OC3)[C@@H](O)C[C@]12O (stereo not given in full),88.6% (active)
14,O=[N+]([O-])c1ccc(C2C3C(c4ccccc4)=NC4(CCCCC4)N32)cc1 (stereo not given),22.7%
15,NCCc1ccc(S(=O)(=O)F)cc1,12.1%
16,COC(=O)C1=C(c2ccccc2)C[C@@H]2CC[C@H]1N2C(=O)N1CCCCC1,8.33%
17,CN(C)CC1CCCCC1=O (stereo not given),15.8%
